# Test results: PubChem BioAssay (NCATS)
# Results filed as inconclusive are left out. Calls of active or inactive are those of the source. Calls come from the whole dose curve; as a rule, active = well fitted curve in the direction sought with a large enough effect in the signal ratio; inconclusive = small, poorly fitted or top-dose-only effect, or effect the other way, or a change in a side signal; inactive = no such curve, though single readings can be large or run the other way; the % refers to the signal ratio.
# Assay: qHTS Assay for Modulators of Human Peripheral Myelin Protein 22 (PMP22) Expression/Activity (AID 1967);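 note: 0% = untreated cells and 100% end not stated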
# Conditions: Cell-based PMP22 reporter, dual-color luciferase ratio, 0% = compound-free control cells, mouse Pmp22 promoter in mouse Schwann cells; series mostly up to 115 µM; activity change (ratio): at the top concentration
# Description: Charcot-Marie-Tooth-Association [CMTA]
# NIH Chemical Genomics Center [NCGC]
# Charcot-Marie-Tooth (CMT) disease was first characterized by Jean-Martin Charcot and Pierre Marie in France and, independently, by Howard Henry Tooth in England in 1886. CMT is one of the most common inherited neurological diseases, affecting about 125,000 Americans. […] The most common cause of CMT is known as CMT1A, and is caused by a duplication of the PMP22 gene, leading to over-expression of this protein. PMP22 is a glycosylated intrinsic membrane protein accounting for 2-5% of the myelin protein content and over-expression leads to demyelination and subsequently axonal loss.
# A cell-based assay for PMP22 expression modulation was developed by Drs. Ned Mantei and Ueli Suter on behalf of the CMTA. This assay employs a mouse Schwann cell line, MSC80 (Boutry et al., 1992), that was engineered to have the mouse Pmp22 promoter driving expression of a green light-emitting click beetle luciferase (CBG68; Chroma-Gl developed by Promega Corp). A red light-emitting click beetle luciferase (CBR; developed by Promega Corp: CBG68 and CBR differ by only a few amino acids within the D-luciferin binding pocket) under control of the EF-alpha promoter is also stably expressed in the same cells for use as an internal control for nonspecific promoter- or reporter-based effects.
# NCGC Assay Protocol Summary:
# Cells were seeded in white solid 1536-well plates at between 500-750 cells/4uL in DMEM medium containing 10% FBS, w/o phenol red. After overnight incubation at 37 degree Celsius/5% C02, 23 nL of compounds or DMSO were delivered to each well using a pin tool, followed by 24h-incubation at 37 degree Celsius/5% C02. Then 4 uL Chroma-Glo luminescent substrate mix (Promega) was added to each well. Luminescence was measured on a ViewLux plate reader (Perkin Elmer) using a 540/25 nm filter for green luminescence and a 618/8 nm filter for red luminescence. The green and red luminescent signals were corrected for red and green luminescence filter overlap using filter calibration constants (determined using control cell lines expressing either the green or red CBLuc reporters using the procedures given in Davis et al., 2007). The %Activity was determined from the ratio of corrected green/red luminescent values. Green luminescent and ratio %Activity was determined by normalizing to the signal between of untreated cells (0% Activity)
# Keywords: luminescence, PMP22, CMT1A, NCGC, CMTA, qHTS
# Concentration-response curves were fitted to the signals arising from the green luminescence (PMP22 promoter driven expression) and the red luminescence (control promoter) as well as the calculated ratio. The concentration-effect curves were then classified based on curve quality (r2), response magnitude and degree of measured activity.
row,SMILES,activity change (ratio)
1,O=[N+]([O-])c1cccc2cn[nH]c12,30% (inactive)
2,O=C(O)c1cc(=O)cc(C(=O)O)[nH]1,14% (inactive)
3,COc1cc2c(CCNC(C)=O)c[nH]c2cc1O,-16.4% (inactive)
4,CC(N)(C(=O)O)c1ccc(C(=O)O)cc1 (stereo not given),12% (inactive)
5,Cn1ccnc1,5.26% (inactive)
6,CC(=O)NCCc1c[nH]c2ccc(O)cc12,7.61% (inactive)
7,Oc1ccc(Cn2cc[nH]c2=S)cc1,15.6% (inactive)
8,N[C@@H](CS(=O)O)C(=O)O,13.7% (inactive)
9,CC1CCN(CC[C@H]2CCCN2S(=O)(=O)c2cccc(O)c2)CC1,13.5% (inactive)
10,O=C(O)c1cc2cc(F)ccc2[nH]1,-2.04% (inactive)
11,NC(Cc1cccc(-c2ccccc2CP(=O)(O)O)c1)C(=O)O (stereo not given),22.4% (inactive)
12,COC(=O)C(C)(N)Cc1ccc(O)cc1 (stereo not given),25.6% (inactive)
13,CCCc1c(OCCCOc2ccc(OCC(=O)O)cc2)ccc(C(C)=O)c1O,5.25% (inactive)
14,Cc1nc(N=Nc2ccc(S(=O)(=O)O)cc2S(=O)(=O)O)c(COP(=O)(O)O)c(C=O)c1O,6.14% (inactive)
15,NCCCCN,8.22% (inactive)
16,CSC(N)=NCCC[C@H](N)C(=O)O,20.3% (inactive)
17,NC1CCN(O)C1=O (stereo not given),14.3% (inactive)
18,CCCCOc1cc(CC2CNC(=O)N2)ccc1OC (stereo not given),12% (inactive)
19,CCCCCC[C@@H]([C@@H](C)O)n1cnc2c(N)ncnc21,8.89% (inactive)
20,Cc1ccc([N+](=O)[O-])cc1S(=O)(=O)N(C)C,28% (inactive)

row,SMILES,activity change (ratio)
1,CCC(=O)N1CCN(C(=O)c2ccccc2)CC1,16.8% (inactive)
2,N[C@H](C(=O)O)c1cc(O)cc(O)c1,18% (inactive)
3,CC(C)Cn1c(=O)n(C)c(=O)c2[nH]cnc21,18.2% (inactive)
4,N[C@@H](CCCC(=O)O)C(=O)O,7.97% (inactive)
5,COc1cc(C(O)CO)ccc1O (stereo not given),18.7% (inactive)
6,CCCCCCC/C=C\CCCCCCCCC(=O)O,13.9% (inactive)
7,COc1cc(C(O)C(=O)O)ccc1O (stereo not given),-9.13% (inactive)
8,CCCn1c(=O)c2[nH]c(-c3ccc(S(=O)(=O)O)cc3)nc2n(CCC)c1=O,19.4% (inactive)
9,N=C(N)c1ccccc1,-21.7% (inactive)
10,Cc1cccc(C)c1OCC(N)C(C)C (stereo not given),-14.5% (inactive)
11,CC1C(=O)N(C)C(=O)c2nc[nH]c21 (stereo not given),11.7% (inactive)
12,CC(=O)O[C@H]1CC2(C)[C@@H](C[C@@H](O)[C@H]3[C@@]4(C)CC[C@@H](O)[C@@H](C)[C@@H]4CC[C@@]32C)C1=C(CCC=C(C)C)C(=O)O (stereo not given in full),13.9% (inactive)
13,CC(N)(Cc1ccc(O)cc1)C(=O)O (stereo not given),3.66% (inactive)
14,O=C(O)C1CN(CCCP(=O)(O)O)CCN1 (stereo not given),20.7% (inactive)
15,CCCCCC(O)CCCC(=O)O (stereo not given),17.3% (inactive)
16,NC(=O)c1cc[n+](CC2=C(C(=O)O)N3C(=O)[C@@H](NC(=O)[C@@H](c4ccccc4)S(=O)(=O)[O-])[C@H]3SC2)cc1,-4.49% (inactive)
17,COC1(C2=NCCN2)COc2ccccc2O1 (stereo not given),19.5% (inactive)
18,COc1ccc(C(=O)NCc2cccnc2)cc1C(=O)NCc1cccnc1,-13% (inactive)
19,NC(C(=O)N[C@@H]1C(=O)N2C(C(=O)O)=C(Cl)CS[C@H]12)c1ccccc1 (stereo not given in full),-8.68% (inactive)
20,O=C(O)C1CCCNC1 (stereo not given),13.5% (inactive)
